“And” between values parts separate entries of the source, which are not always exact repeats. Identical values can stand only once. Inconclusive results are not listed. The source holds several records for some structures; these can differ, active in one and inactive in another. The source made the active and inactive calls. Unless noted, calls come from the whole dose curve; as a rule, active = well fitted inhibition curve with a large enough effect; inconclusive = small, poorly fitted or top-dose-only effect; inactive = flat fitted curve, though single readings scatter.
Each compound was assayed against Ubiquitin carboxyl-terminal hydrolase 1 (Homo sapiens) (UniProt O94782) (assay: Inhibitors of USP1/UAF1: Pilot qHTS (AID 504865;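 note: rhodamine fluorescence freed from ubiquitin-rhodamine substrate followed over time; top concentration of the series differs between compounds; % is set by controls: 0 for no effect and ±100 for the full control effect; nearly all actives have a fitted effect of over 35% in size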)). Conditions: purified USP1/UAF1, Ub-rhodamine cleavage fluorescence; series mostly up to 114 µM; activity change, negative = inhibition: at the top concentration.
Summary of the method: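 USP1/UAF1 complex (1nM) preincubated with compound 15 min at room temperature, then Ub-Rho substrate (150nM final) added. Fluorescence read kinetically at 480/540 nm, 6 reads every 60 seconds. Buffer: 50mM HEPES pH 7.8, 0.5mM EDTA, 0.1 mg/ml BSA, 1mM TCEP, 0.01% Tween-20.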

Chain of Ubiquitin carboxyl-terminal hydrolase 1 (Homo sapiens) (O94782 whole entry, looked up): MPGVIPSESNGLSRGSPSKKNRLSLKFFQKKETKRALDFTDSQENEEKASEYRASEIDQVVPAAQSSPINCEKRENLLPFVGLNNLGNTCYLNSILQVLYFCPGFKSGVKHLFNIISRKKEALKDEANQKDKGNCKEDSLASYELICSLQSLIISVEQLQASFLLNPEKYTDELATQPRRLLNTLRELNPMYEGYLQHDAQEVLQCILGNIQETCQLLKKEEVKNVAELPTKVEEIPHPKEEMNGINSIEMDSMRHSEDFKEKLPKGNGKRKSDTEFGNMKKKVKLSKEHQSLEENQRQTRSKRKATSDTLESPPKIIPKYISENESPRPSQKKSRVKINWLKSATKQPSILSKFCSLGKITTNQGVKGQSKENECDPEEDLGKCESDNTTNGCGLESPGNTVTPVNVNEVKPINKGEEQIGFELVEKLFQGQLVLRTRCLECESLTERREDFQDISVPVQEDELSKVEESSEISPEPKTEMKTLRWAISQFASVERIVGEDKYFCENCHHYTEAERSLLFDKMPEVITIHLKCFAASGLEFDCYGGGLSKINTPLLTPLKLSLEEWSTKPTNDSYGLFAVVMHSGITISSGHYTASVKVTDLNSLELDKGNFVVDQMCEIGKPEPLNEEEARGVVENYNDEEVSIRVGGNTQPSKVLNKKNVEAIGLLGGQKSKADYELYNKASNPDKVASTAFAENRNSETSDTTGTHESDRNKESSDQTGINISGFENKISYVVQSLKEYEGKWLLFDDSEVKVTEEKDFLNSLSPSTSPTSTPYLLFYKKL

Row | Structure (SMILES) | activity change, negative = inhibition
1 | OC[C@H]1O[C@@](CO)(O[C@H]2O[C@H](CO)[C@@H](O)[C@H](O)[C@H]2O)[C@@H](O)[C@@H]1O | -6.16% (inactive)
2 | CCOC(C)OCC | 1.64% (inactive)
3 | C=C(C)C1CC=C(C)CC1 (stereo not given) | -0.947% (inactive)
4 | OCl | -5.21% (inactive)
5 | C[Si](C)(C)O[Si](C)(C)C | -1.72% (inactive)
6 | COC(=O)c1ccccc1O | -1.9% (inactive)
7 | CC1=CC(=O)NS(=O)(=O)O1 | -1.72% (inactive)
8 | CN(CCO)CC(O)Cn1cnc2c1c(=O)n(C)c(=O)n2C (stereo not given) (tested in a mixture with another compound) | -5.85% (inactive)
9 | NCCN | -5.82% (inactive)
10 | CO | -0.777% (inactive)
11 | C/C=C/C=C/C(=O)O | 1.14% (inactive)
12 | CCCCO | -0.322% (inactive)
13 | Cc1ccc(S(=O)(=O)O)cc1C | -11.6% (inactive)
14 | CO/N=C(/C(=O)N[C@@H]1C(=O)N2C(C(=O)O)=C(COC(N)=O)CS[C@H]12)c1ccco1 | -7.86% (inactive)
15 | ClC(Cl)Cl | -2.27% (inactive)
16 | CC(C)O | 2.15% (inactive)
17 | Oc1cccc(O)c1O | -11.3% (inactive)
18 | [O-][N+](=Nc1ccccc1)c1ccccc1 | -8.21% (inactive)
19 | CC(C)CCC[C@@H](C)[C@H]1CC[C@H]2[C@@H]3CC=C4C[C@@H](O)CC[C@]4(C)[C@H]3CC[C@]12C | -7.23% (inactive)
20 | CCCCC | 3.06% (inactive)
21 | OB(O)O | 0.161% (inactive)
22 | OC[C@H]1O[C@@H]2O[C@H]3[C@H](O)[C@@H](O)[C@@H](O[C@H]4[C@H](O)[C@@H](O)[C@@H](O[C@H]5[C@H](O)[C@@H](O)[C@@H](O[C@H]6[C@H](O)[C@@H](O)[C@@H](O[C@H]7[C@H](O)[C@@H](O)[C@@H](O[C@H]1[C@H](O)[C@H]2O)O[C@@H]7CO)O[C@@H]6CO)O[C@@H]5CO)O[C@@H]4CO)O[C@@H]3CO | -4.19% (inactive)
23 | Cc1ncc[nH]1 | -7.41% (inactive)
24 | O=P(O)(O)O | -1.05% (inactive)
25 | CC1=CCC2CC1C2(C)C (stereo not given) | -8.76% (inactive)
26 | O=c1n(CC2CO2)c(=O)n(CC2CO2)c(=O)n1CC1CO1 (stereo not given) | -10.6% (inactive)
27 | CCCCCCCCCCCCCCCCCC(=O)OC[C@@H](O)[C@H]1OC[C@H](O)[C@H]1O | -2.94% (inactive)
28 | Nc1nccs1 | -7.64% (inactive)

The compounds below were run against Estrogen receptor (Homo sapiens) (UniProt P03372) (assay: qHTS assay for small molecule antagonists of estrogen receptor alpha signaling (AID 588513; active = well fitted curve in the direction sought with a large enough effect in the signal ratio, with a control signal flat, not every such curve was filed as active; the % refers to the signal ratio; note: potency is the fitted concentration of half-maximal effect; for activity, negative = inhibition: % is set by controls: 0 for no effect and ±100 for the full control effect)). Conditions: ER-alpha-UAS-bla HEK293, beta-lactamase ratio, antagonist mode; series mostly up to 76.9 µM; activity, negative = inhibition: at the top concentration.
Summary of the method: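 ER-alpha-UAS-bla GripTite HEK 293 cells in medium with 2% charcoal/dextran-treated FBS were preincubated 4 h at 37 C, dosed with compound (1:2 titration), stimulated with 0.5nM 17-beta-estradiol for 18 h, then read by CCF4 beta-lactamase fluorescence.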

Chain of Estrogen receptor (Homo sapiens) (P03372 whole entry, looked up): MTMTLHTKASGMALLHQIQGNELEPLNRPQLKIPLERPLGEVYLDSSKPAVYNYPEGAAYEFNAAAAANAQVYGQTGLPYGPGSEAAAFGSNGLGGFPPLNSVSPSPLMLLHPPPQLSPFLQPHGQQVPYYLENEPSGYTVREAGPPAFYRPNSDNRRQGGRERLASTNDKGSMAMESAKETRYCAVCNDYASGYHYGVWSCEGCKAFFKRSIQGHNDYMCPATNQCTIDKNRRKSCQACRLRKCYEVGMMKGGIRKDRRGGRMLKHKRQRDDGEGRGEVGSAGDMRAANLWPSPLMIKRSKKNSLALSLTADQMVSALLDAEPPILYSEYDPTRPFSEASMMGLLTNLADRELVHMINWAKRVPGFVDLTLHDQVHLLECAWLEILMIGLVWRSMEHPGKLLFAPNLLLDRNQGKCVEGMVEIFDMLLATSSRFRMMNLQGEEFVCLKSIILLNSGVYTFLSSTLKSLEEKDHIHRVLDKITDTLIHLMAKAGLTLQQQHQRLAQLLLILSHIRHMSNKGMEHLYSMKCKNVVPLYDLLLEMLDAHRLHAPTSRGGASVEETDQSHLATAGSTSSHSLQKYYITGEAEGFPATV

Row | Structure (SMILES) | activity, negative = inhibition | Potency
29 | C=C(C)C1CC=C(C)CC1 (stereo not given) | -15% (inactive) | –
30 | OCl | 15.1% [at 36 µM] (inactive) | –
31 | COC(=O)c1ccccc1O | – | inactive
32 | CC/C=C\C/C=C\C/C=C\CCCCCCCC(=O)O | -2.85% (inactive) | –
33 | NCCN | 4.98% (inactive) | –
34 | Cc1ccc(S(=O)(=O)O)cc1C | -4.34% (inactive) | –
35 | C[C@H](CCC(=O)O)[C@H]1CC[C@H]2[C@@H]3[C@H](O)C[C@@H]4C[C@H](O)CC[C@]4(C)[C@H]3C[C@H](O)[C@]12C | 20.9% (inactive) | –
36 | CC(C)O | 27.2% [at 36 µM] (inactive) | –
37 | Oc1cccc(O)c1O | 6.2% (inactive) | –
38 | [O-][N+](=Nc1ccccc1)c1ccccc1 | 31.9% (inactive) | –
39 | OB(O)O | – | inactive
40 | OC[C@H]1O[C@@H]2O[C@H]3[C@H](O)[C@@H](O)[C@@H](O[C@H]4[C@H](O)[C@@H](O)[C@@H](O[C@H]5[C@H](O)[C@@H](O)[C@@H](O[C@H]6[C@H](O)[C@@H](O)[C@@H](O[C@H]7[C@H](O)[C@@H](O)[C@@H](O[C@H]1[C@H](O)[C@H]2O)O[C@@H]7CO)O[C@@H]6CO)O[C@@H]5CO)O[C@@H]4CO)O[C@@H]3CO | – | inactive
41 | CC1=CCC2CC1C2(C)C (stereo not given) | 5.67% (inactive) | –
42 | O=c1n(CC2CO2)c(=O)n(CC2CO2)c(=O)n1CC1CO1 (stereo not given) | -21% (inactive) | –
43 | Nc1ccc(N=Nc2ccccc2)c(N)n1 | – | inactive and 35.5 µM [inhibitor] (active)
44 | Cc1ccc(S(=O)(=O)NCl)cc1 | 4.33% (inactive) | –

These compounds were tested against Estrogen receptor (Homo sapiens) (UniProt P03372) (assay: qHTS assay for small molecule agonists of estrogen receptor alpha signaling (AID 588514; calls by dose curve; note: nearly all actives have a fitted effect of over 70% in size; note: potency is the fitted concentration of half-maximal effect;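 for activation: 0% = vehicle only and 100% = reference agonist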)). Conditions: ER-alpha-UAS-bla HEK293, beta-lactamase ratio, 18 h; series mostly up to 76.8 µM; activation: at the top concentration.
Summary of the method: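 ER-alpha-UAS-bla GripTite HEK 293 cells in medium with 2% charcoal/dextran-treated FBS were treated with compound titrations at 37 C for 18 hrs; beta-lactamase reporter read by CCF4 fluorescence after 2 hrs at RT.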

Row | Structure (SMILES) | activation | Potency
45 | OC[C@H]1O[C@@](CO)(O[C@H]2O[C@H](CO)[C@@H](O)[C@H](O)[C@H]2O)[C@@H](O)[C@@H]1O | -4.94% (inactive) | –
46 | C=C(C)C1CC=C(C)CC1 (stereo not given) | – | inactive
47 | OCl | 2.67% (inactive) | –
48 | COC(=O)c1ccccc1O | – | inactive
49 | CC/C=C\C/C=C\C/C=C\CCCCCCCC(=O)O | -3.23% (inactive) | –
50 | NCCN | – | 0.199 µM (active)
51 | Cc1ccc(S(=O)(=O)O)cc1C | -3.02% (inactive) | –
52 | C[C@H](CCC(=O)O)[C@H]1CC[C@H]2[C@@H]3[C@H](O)C[C@@H]4C[C@H](O)CC[C@]4(C)[C@H]3C[C@H](O)[C@]12C | -8% (inactive) | –
53 | CO[C@@H]1[C@H](OC(=O)/C=C/C=C/C=C/C=C/C(=O)O)CC[C@]2(CO2)[C@H]1[C@@]1(C)O[C@@H]1CC=C(C)C | 11.2% (inactive) | –
54 | CC(C)O | 1.72% (inactive) | –
55 | Oc1cccc(O)c1O | – | 8.91 µM (active)
56 | [O-][N+](=Nc1ccccc1)c1ccccc1 | 5.91% (inactive) | –
57 | OC[C@H]1O[C@@H]2O[C@H]3[C@H](O)[C@@H](O)[C@@H](O[C@H]4[C@H](O)[C@@H](O)[C@@H](O[C@H]5[C@H](O)[C@@H](O)[C@@H](O[C@H]6[C@H](O)[C@@H](O)[C@@H](O[C@H]7[C@H](O)[C@@H](O)[C@@H](O[C@H]1[C@H](O)[C@H]2O)O[C@@H]7CO)O[C@@H]6CO)O[C@@H]5CO)O[C@@H]4CO)O[C@@H]3CO | – | 11.2 µM (active)
58 | CC(C)CCCCCCc1ccc(O)cc1 | – | 2.51 µM (active)
59 | CC1=CCC2CC1C2(C)C (stereo not given) | -1.42% (inactive) | –
60 | Cc1ccc(S(=O)(=O)NCl)cc1 | -1.31% (inactive) | –
